# Results reported in PubChem BioAssay AID651826 (Vanderbilt Specialized Chemistry Center, 2012).
# Activity calls are given as the source filed them.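 Rule for the calls: active = inhibition above 50% of specific binding or functional response at a panel target; inactive = the rest.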
# Assay: off-target binding across receptor panel, profiling panel, selectivity assay for E-cadherin project, biochemical, Ricerca panel, radioligand binding (AID 651826)
# Conditions: Ricerca radioligand binding/enzyme panel, % inhibition, at 10 µM, stronger effect = higher value
smiles,measurement,setting,value
O=C(NCCCNC(=O)c1ccc[nH]c1=O)c1cc(-c2ccccc2)on1,inhibition,,74% (active)
same,inhibition,measured here: 5-HT1A binding,-4%
same,inhibition,measured here: GABAA muscimol site binding,20%
same,inhibition,measured here: adenosine A1 binding,71%
same,inhibition,measured here: cannabinoid CB1 binding,-23%
same,inhibition,measured here: dopamine D3 binding,18%
same,inhibition,measured here: dopamine transporter binding,31%
same,inhibition,measured here: hERG channel binding,13%
same,inhibition,measured here: mu opioid binding,-5%
same,inhibition,measured here: muscarinic M1 binding,9%
same,inhibition,measured here: norepinephrine transporter binding,13%
same,inhibition,measured here: serotonin transporter binding,10%
same,inhibition,measured here: sigma1 receptor binding,47%
